# The list is not random: actives were taken first. Their share in the collection is about 8.3%.
# FMDV antiviral: High Throughput Screening for Foot and Mouth Disease Virus Antivirals. FMDV antiviral cell-based qHTS. Potency, µM (highest dose often 57.9 µM), without a hit: at the top dose activity change, negative = inhibition, usual class: inhibitors. hit rate 1.2% among 410,000; calls by dose curve; tested in HEK293T cells; also: read-out not given here; potency is read from the fitted curve at half-maximal effect; nearly all actives have a fitted effect of over 45% in size
# HCMV antiviral: qHTS Assay for inhibitors of the human cytomegalovirus (HCMV). HFF cells, HCMV-luciferase reporter, 72 h; stronger effect = lower value. AID 1259415, 2018. activity change, negative = inhibition, % at 57.5 µM. hit rate 4.5% among 410,000; in the data active = activity change below about -60%; inconclusive = no clear call, values can overlap the other calls; inactive = above about -39%
#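 Two-dose cell screen: HFF monolayers treated with compounds and infected with luciferase-expressing HCMV at 1 PFU/cell, 72 h at 37C, then lysed for luciferase measurement.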
# HCV inhibitor: qHTS Assay for Inhibitors of Hepatitis C Virus (HCV). AID 651820, 2012. Huh7.5.1 HCVcc-Cre infection, luciferase reporter, 44 h. Potency, µM (top dose mostly 41.8 µM), for the others: at the highest dose activity change, negative = inhibition, most hits filed as inhibitors. hit rate 3.4% among 340,000; also: potency is read from the fitted curve at half-maximal effect
#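 HCVcc-Cre virus at an moi near 0.5 was added right after compound to cells cultured 4 h from seeding (1,000 cells/well). Luciferase activity was determined 44 h later, 15 min after substrate addition at RT.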
# FBPA Giardia inh: qHTS Assay for Inhibitors of Fructose-1,6-bisphosphate Aldolase from Giardia Lamblia. Potency, µM (top dose mostly 59.6 µM), for inactives: at the highest dose activity, negative = inhibition, usual class: inhibitors. purified Giardia FBPA. hit rate 0.71% among 290,000; also: potency is read from the fitted curve at half-maximal effect; nearly all actives have a fitted effect of over 55% in size
# Target sequence (A8B2U2 whole entry, looked up): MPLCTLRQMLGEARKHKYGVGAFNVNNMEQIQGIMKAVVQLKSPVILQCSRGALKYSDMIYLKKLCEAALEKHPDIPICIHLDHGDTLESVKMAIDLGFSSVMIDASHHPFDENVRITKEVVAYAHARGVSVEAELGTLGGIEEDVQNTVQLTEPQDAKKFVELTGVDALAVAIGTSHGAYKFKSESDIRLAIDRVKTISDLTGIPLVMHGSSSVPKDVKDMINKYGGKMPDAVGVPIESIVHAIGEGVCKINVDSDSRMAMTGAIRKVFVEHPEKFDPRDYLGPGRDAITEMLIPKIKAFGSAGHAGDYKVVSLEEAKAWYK
#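 Giardia FBPA (40 nM reagent) was preincubated 10 min at RT with compound (up to 57.5 uM final), then substrate plus GAPDH/TPI/NAD/arsenate coupling system with diaphorase/resazurin was added; resorufin fluorescence (525/598 nm) was read after 20 min.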
# Lassa entry inh: qHTS for Inhibitors of binding or entry into cells for Lassa Virus | hit rate 1.2% among 300,000 | Lassa virus pseudotype entry inhibition, cell reporter | Potency, µM (series often up to 37.9 µM), inactives show at the top dose activity change, negative = inhibition, hits mostly inhibitors; calls by dose curve; tested in HEK293 cells; also: potency is read from the fitted curve at half-maximal effect; nearly all actives have a fitted effect of over 50% in size
# Marburg entry inh: qHTS for inhibitors of binding or entry into cells for Marburg Virus. hit rate 1.8% among 300,000. Potency, µM (series often up to 37.8 µM), for the others: at the top dose activity change, negative = inhibition, most hits filed as inhibitors. Marburg virus pseudotyped entry inhibition, cell reporter; calls by dose curve; tested in HEK293 cells; also: potency is read from the fitted curve at half-maximal effect
# * marks the source's active call; other numbers are inactive results; ? = inconclusive; nt = no result shown; [ ] = dose if it differs, or a comment. Unless noted, calls follow the shape of the dose curve; as a rule, active = well fitted curve in the direction sought with a large enough effect; inconclusive = small, poorly fitted or top-dose-only effect, or another doubt; inactive = no such curve, though single readings can be large; an effect the other way counts as inactive or inconclusive. % is scaled to controls: 0 for no effect and ±100 for the full control effect.
SMILES,FMDV antiviral,HCMV antiviral,HCV inhibitor,FBPA Giardia inh,Lassa entry inh,Marburg entry inh
CCN(CC)S(=O)(=O)c1cccc2cccnc12,14.6%,12.6,0.1%,-7.6%,-11.5%,2.2%
COc1ccccc1NC(=O)c1ccc(S(=O)(=O)N2CCCC(C)C2)cc1 (centres undefined),-24.4%,-63.5*,?,2.3%,-9.7%,2.8%[46.1 µM]
COc1cc(Nc2ncc3c(C)nc(-c4cccc(C(F)(F)F)c4)n3n2)cc(OC)c1OC,nt,nt,nt,nt,9.96µM*,nt
CCCNC(=O)c1cc(Cl)c(NC(=O)C2=C(C)OCCS2)cc1OC,-1.3%,-35.1,?,-2.3%,nt,nt
NC(COCc1ccccc1)c1csc(NC(=O)Nc2cccc(C(F)(F)F)c2)n1 (centres undefined),-19.0%,-99.8*,nt,nt,nt,nt
Nc1nc2ccccc2n1Cc1ccc(Cl)c(Cl)c1,?,18.2,-21.5%,4.4%,2.3%[46.1 µM],10µM*
Nc1c([N+](=O)[O-])ccc(Oc2ccccc2)c1Cl,nt,nt,nt,-20.3%,nt,nt
CCOc1ccc(-c2cc3nc(C4CCN(C(=O)OC(C)(C)C)CC4)c(C(=O)Nc4cc(OC)ccc4OC)cn3n2)cc1,-5.5%,11.7,nt,nt,-24.5%[46.1 µM],?
O=C(NCc1ccco1)C1CCN(C(=O)N2CCOc3ccccc32)CC1,-12.0%,1.9,nt,nt,20.7%[46.1 µM],nt
CCc1ccc(C(=O)c2cn(CC(=O)Nc3ccc4c(c3)OCO4)c3ccc(CC)cc3c2=O)cc1,0.0%,-88.2*,nt,nt,3.5%[46.1 µM],7.7%[46.1 µM]
CN=c1sc(C(=O)Nc2ccccc2)c(C)n1C,22.7%,-6.8,-20.6%,0.1%,?,?
CCOc1ccc(NC(=O)c2ccccc2NC(=O)CNC2CCCC(C)C2C)cc1 (centres undefined),-12.1%,-65.6*,-13.5%,nt,nt,nt
CN(Cc1c(C(=O)N/N=C/c2ccccc2O)nnn1-c1nonc1N)C1CCCCC1,-18.9%,-98.1*,nt,nt,nt,nt
Cc1nc2c(-c3ccccc3)c[nH]n2c(=O)c1Cc1ccccc1,-7.6%,-99.0*,?,?,?,9.2µM*
CCO[C@H](c1cc(OC)cc([N+](=O)[O-])c1OC)[C@H](C)[C@@H](OC)[C@H](C)C=CCC(=O)OC,nt,nt,nt,nt,nt,1.2%[14.2 µM]
CCCCCc1cc(=O)oc2c(C(CCN3CCCC3)c3ccc4c(c3)OCO4)c(OC)cc(OC)c12 (centres undefined),nt,nt,nt,-7.6%,nt,nt
COc1nonc1NC(=O)CSc1nc2ccccc2[nH]1,-13.5%,-64.1*,12.0%,4.4%,28.2%,12.6%
Cc1cc(NCCN2CCOCC2)n2ncc(-c3ccccc3)c2n1,0.0%,223.5,?,9.8%,?,?
O=C(/C=C/c1c(F)cccc1Cl)c1ccc(O)cc1,12.2%,-18.4,11.2µM*,5.0%,nt,nt
CC(=O)Nc1ccc(NC(=O)c2cccc3c2-c2ccccc2C3=O)cc1,11.0%,-24.5,-13.4%,0.0%,nt,nt
CN1CC[C@]23c4ccccc4N[C@H]1[C@]21CCN(C)[C@H]3Nc2ccccc21,-23.9%,-34.7,-2.8%,nt,nt,nt
COC(=O)C1=C(C)N(Cc2ccccc2)C(=NCC2CC2)N[C@H]1c1ccc(Br)cc1,nt,nt,nt,3.1%,nt,nt
CN(C)Cc1csc(NC(=O)Nc2ccccc2Oc2ccccc2)n1,16.2%,-74.8*,nt,nt,nt,nt
Cc1cc(Nc2cccc(C(F)(F)F)c2)nc2ccc(NC(=O)Cc3ccc(Cl)cc3)cc12,?,-102.5*,nt,nt,-26.7%[46.1 µM],nt
Cc1cccc(C)c1NC(=O)CN1CCN(C/C=C/c2ccccc2)CC1,-11.5%,19.3,nt,nt,nt,nt
SMILES,FMDV antiviral,HCMV antiviral,HCV inhibitor,FBPA Giardia inh,Lassa entry inh,Marburg entry inh
C=CC[C@@](C(C)=O)(C(=O)OC)[C@@H](NC(=O)OC)c1ccccc1,nt,nt,nt,nt,nt,-3.0%[14.2 µM]
COC(=O)c1ccc2nc(NC(=O)C(C)(C)C)sc2c1,14.1µM*,-62.8*,?,-1.0%,1.12µM*,?
COc1cc(N)c(Cl)cc1C(=O)N[C@@H]1CCN(CCCOc2ccc(F)cc2)C[C@@H]1OC,nt,nt,nt,1.6%,nt,nt
CCOC(=O)n1c(=O)n(C)c2ccc(Cl)cc21,-3.1%,-18.5,3.16µM*,-1.1%,9.2%,-1.5%[46.1 µM]
O=C(Nc1ccc2oc(-c3ccccc3Cl)nc2c1)c1cncc(Br)c1,61.3%,-18.1,17.8µM*,1.7%,?,?
CCCn1c(=S)[nH]c2cc(C(=O)N3CCN(C(=O)OCC)CC3)ccc2c1=O,-18.4%,0.0,-16.1%,?,-1.3%[46.1 µM],-25.0%[46.1 µM]
CCc1ccc2oc(-c3cc(N=Cc4cccc(OC)c4O)ccc3O)nc2c1,-43.1%,nt,8.5%,12.6%,6.51µM*,?
Cn1c(-c2ccncc2)nc2cc(C(=O)N[C@H]3CCCCNC3=O)cc(NC(=O)C3CCC3)c21,-17.5%,nt,nt,nt,nt,nt
CCN(CC)C(=O)C1CCN(c2cc(C)nc3c(-c4ccc(OC)c(OC)c4)c(C)nn23)CC1,-22.9%,15.7,nt,nt,15.4%[46.1 µM],2.2%[46.1 µM]
COc1cc(C2CC(=O)Oc3cc4c(cc32)OCO4)cc(OC)c1OC (centres undefined),-13.3%,-3.7,-7.1%,-12.8%[89.2 µM],nt,nt
CCOc1ccc(-c2c(C)n(-c3ccc(OCC)cc3)c3[n+]2CCCCC3)cc1,?,-94.8*,2.51µM*,-8.2%,?,?
C#Cc1cccc(Nc2nc(NCc3ccccc3OC)nc3ccsc23)c1,31.6µM*,-79.1*,nt,nt,nt,nt
O=C1C=CC(=C(c2ccc(O)cc2)c2ccc(O)cc2)C=C1,12.6µM*,-100.1*,10µM*,15.1%,nt,nt
Cc1ccccc1CCNC(=O)CCn1nc(C)c2c(C)n(-c3ccccc3)nc2c1=O,-18.6%,-60.4*,-23.4%,nt,nt,nt
CCN(CC)CCCNC(=S)N1CCN(c2nc(-c3ccc(F)cc3)cs2)CC1,?,-96.7*,3.98µM*,5.9%,?,10µM*
Cc1ccc2cc(CN(CC3CCCO3)C(=S)Nc3ccccc3)c(=O)[nH]c2c1 (centres undefined),27.8%,-37.2,-14.0%,-5.2%,-2.5%,?
COc1ccc(C(=O)N2CCC(C(=O)c3ccc(F)cc3)CC2)cc1,?,-19.5,-3.4%,8.1%,-19.3%,?
O=C(CCCC[C@@H]1SC[C@H]2NC(=O)N[C@H]12)Nc1ccc(C(=O)O)cc1,nt,nt,nt,11.0%,nt,nt
Cc1cc2c(nc1C)CCCN2C[C@H](C)O/N=C\[C@@H](C)[C@H](OCc1ccccc1)C(C)C,nt,nt,nt,4.6%[12.9 µM],nt,nt
O=C(CCCN1C(=O)/C(=C\c2cccc(Br)c2)SC1=S)Nc1cccnc1,-24.8%,-99.4*,?,16.0%,?,4.47µM*
CCOC(=O)c1cccc(NC(=O)CCn2cccc2)c1,-22.2%,-8.3,-3.6%,6.6%,8.91µM*,-26.1%

# Screening results: PubChem BioAssay, National Center for Advancing Translational Sciences (NCATS)
